Measured values: PubChem BioAssay (NCI)
Values joined by “and” are separate entries in the source; they are usually repeats but may differ in a detail not shown here. Identical values can stand only once. The panel holds about 83,000 compounds, 20% with a hit somewhere; the sample as a whole holds those more often.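 The endpoint reported here, percent growth, reads 100 for growth as untreated, 0 for no net growth and -100 for all cells dead.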 Active and inactive are the calls of the source. Rule for the calls: active = growth percent below 10; inactive = the rest.

System: SK-MEL-5 melanoma
Assay: NCI-60 one-dose screen, 48 h (100 = growth as untreated, 0 = no growth, -100 = all killed)
Conditions: 10 µM unless noted

| SMILES | growth |
| --- | --- |
| CC[C@@]1(O)C[C@H](OC2CC(N(C)C)C(O)C(C)O2)c2c(O)c3c(c(O)c2[C@H]1OC1CC(N(C)C)C(O)C(C)O1)C(=O)c1cccc(O)c1C3=O (stereo partly specified) | -89% (active) |
| COC1CC(CC2CCC(C)C(C(C)C(=O)O)O2)OC2(OC(C)(C3CCC(C)(C4OC(C5OC(O)(CO)C(C)CC5C)CC4C)O3)CC2C)C1C (stereo unspecified) | -96.3% (active) |
| CCC(=O)OC1CCn2c1nc1c2C(=O)C(C)=C(N2CC2)C1=O (stereo unspecified) | -98% (active) |
| CO[C@H](/C(C)=C/C=C/C(C)=C/c1coc(C)n1)[C@H](C)[C@H]1C[C@@H](O)[C@@]2(C)O[C@H]2/C=C/[C@@H](C)[C@@H]2C[C@@H](CC(=O)O2)C[C@H]2O[C@@H]2C(=O)O1 | -18.7% (active) |
| CC1=C(CO)C2=C(C)C3(CC3)[C@@](C)(O)C(=O)C2=C1 | -84.1% (active) |
| COC1=C(C)C(=O)C2=C(C1=O)C(CO)N1C(C#N)C3CC4C(C1C2N1CCOC41)N3C (stereo unspecified) | -90.1% (active) |
| CN1CCN(c2ccc([N+](=O)[O-])c3no[n+]([O-])c23)CC1 | -46.6% (active) |
| COc1cccc2c1cc([N+](=O)[O-])c1c(C(=O)O)cc3c(c12)OCO3 | 78.9% (inactive) and 104% (inactive) |
| CCOC(=O)C(NC(=O)C(Cc1ccc(N(CCCl)CCCl)cc1)NC(C)=O)C(C)C (stereo unspecified) | 97.7% (inactive) |
| C[C@]12CC[C@H](O)CC1=CC[C@@H]1[C@@H]2CC[C@]2(C)C(=O)CC[C@@H]12 | 92.9% (inactive) |
| NCCc1ccc(OCc2ccccc2)c(OCc2ccccc2)c1 | 89.3% (inactive) |
